Source: PubChem BioAssay AID504339 (National Center for Advancing Translational Sciences (NCATS), 2011)
Out of some 390,000 compounds screened, about 17,000 (4.4%) were called active. About 8% were inconclusive and are not listed. The entries come from a sample that favours actives as a whole. A number with no mark means an inactive call. Calls come from the whole dose curve; as a rule, active = well fitted inhibition curve with a large enough effect; inconclusive = small, poorly fitted or top-dose-only effect; inactive = no such curve, though single readings can be large or run the other way.

target: Lysine-specific demethylase 4A (Homo sapiens) (UniProt O75164); assay: qHTS Assay for Inhibitors of JMJD2A-Tudor Domain; conditions: AlphaScreen JMJD2A-Tudor / H3K4me3 peptide binding; series mostly up to 114 µM; activity change, negative = inhibition: at the top concentration; note: nearly all actives have a fitted effect of over 50% in size
Sequence (O75164 whole entry, looked up, the tested form may be a part): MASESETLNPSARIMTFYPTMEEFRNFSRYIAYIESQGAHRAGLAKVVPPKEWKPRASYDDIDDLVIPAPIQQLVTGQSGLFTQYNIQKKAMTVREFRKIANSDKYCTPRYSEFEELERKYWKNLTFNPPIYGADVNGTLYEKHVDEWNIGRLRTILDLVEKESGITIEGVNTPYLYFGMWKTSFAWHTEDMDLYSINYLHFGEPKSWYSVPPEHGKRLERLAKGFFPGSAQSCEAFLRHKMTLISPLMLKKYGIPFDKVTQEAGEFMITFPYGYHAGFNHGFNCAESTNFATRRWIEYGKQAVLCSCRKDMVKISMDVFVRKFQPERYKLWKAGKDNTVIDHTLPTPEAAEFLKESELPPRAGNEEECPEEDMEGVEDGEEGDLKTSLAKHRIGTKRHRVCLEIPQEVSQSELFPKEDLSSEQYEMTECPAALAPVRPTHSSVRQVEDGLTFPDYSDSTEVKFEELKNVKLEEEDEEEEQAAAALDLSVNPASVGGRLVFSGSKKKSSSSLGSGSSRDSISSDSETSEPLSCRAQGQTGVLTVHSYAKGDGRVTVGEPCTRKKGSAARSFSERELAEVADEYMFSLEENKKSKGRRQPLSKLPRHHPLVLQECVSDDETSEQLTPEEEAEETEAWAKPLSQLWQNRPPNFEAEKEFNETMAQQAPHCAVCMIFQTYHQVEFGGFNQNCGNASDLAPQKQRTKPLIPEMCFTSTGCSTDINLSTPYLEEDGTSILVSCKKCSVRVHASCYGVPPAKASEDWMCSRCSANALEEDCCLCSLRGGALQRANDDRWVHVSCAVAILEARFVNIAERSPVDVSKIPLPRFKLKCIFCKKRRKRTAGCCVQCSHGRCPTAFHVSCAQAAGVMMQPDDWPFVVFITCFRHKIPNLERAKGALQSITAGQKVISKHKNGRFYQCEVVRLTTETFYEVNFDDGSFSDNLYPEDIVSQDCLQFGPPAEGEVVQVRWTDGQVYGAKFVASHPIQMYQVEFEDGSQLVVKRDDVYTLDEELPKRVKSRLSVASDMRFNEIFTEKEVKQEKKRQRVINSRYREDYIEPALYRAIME
% is set by controls: 0 for no effect and ±100 for the full control effect; potency is the fitted concentration of half-maximal effect.

Q: Which “activity change, negative = inhibition” value does the source give for `CNC(=S)Nc1ccc([N+](=O)[O-])cc1` here?
A: -16.7%

Q: How did the Potency turn out when `COCCCNC(=O)[C@H]1N2C(=O)c3ccccc3C2SC1(C)C` (stereo not given in full) was run?
A: 22.4 µM (active)

Q: Which Potency does the source give for `Cc1cc2c(cc1C)N(C(=O)CN1C(=O)c3ccccc3C1=O)C(C)(C)c1ssc(=S)c1-2` here?
A: 39.8 µM (active)

Q: How did the “activity change, negative = inhibition” value turn out when `CCCS(=O)(=O)C(=C1Nc2ccccc2N1)S(=O)(=O)CCC` was run?
A: -0.758%

Q: For `Cc1ccc2oc3c(c(=O)c2c1)C(c1ccc([N+](=O)[O-])cc1)N(CCCN1CCOCC1)C3=O` (stereo not given), which “activity change, negative = inhibition” value is on record?
A: -12.9%

Q: `Cc1ccc(C(=O)NC2CCN(C#N)CC2)cc1` was tested. Which “activity change, negative = inhibition” value did it give?
A: -11.6%

Q: With `Cc1ccccc1-c1nc2scc(CCNC(=O)C(=O)Nc3ccc(F)cc3F)n2n1` as the compound, how does the “activity change, negative = inhibition” value read?
A: 6.39%

Q: With `O=C(NC1CC(=O)N(c2ccc(F)cc2)C1)C1CCCCC1` (stereo not given) as the compound, how does the “activity change, negative = inhibition” value read?
A: -5.84%

Q: With `O=C1Cc2cc(S(=O)(=O)Nc3ccc(OC(F)(F)F)cc3)cc3c2N1CCC3` as the compound, how does the “activity change, negative = inhibition” value read?
A: -14.3%

Q: `Cc1ccc(NC(=O)c2cn3c4c(ccc(Cl)c4c2=O)OC(C)C3)cc1C` (stereo not given) was tested. Which “activity change, negative = inhibition” value did it give?
A: -5.28%

Q: Which “activity change, negative = inhibition” value does the source give for `CC1C(=O)N(Cc2ccccc2)c2ccccc2N1C(=O)c1ccccc1` (stereo not given) here?
A: -14%

Q: How did the “activity change, negative = inhibition” value turn out when `Cc1ccc(NC(=O)C2CC2)cc1S(=O)(=O)N1CCOCC1` was run?
A: -17.9%

Q: `Cc1ccc(Cl)cc1NC(=O)Cc1ccc(-n2c(C)nc3cccnc32)cc1` was tested. Which “activity change, negative = inhibition” value did it give?
A: -6.21%

Q: `Cc1c(-c2nc(-c3ccc4c(c3)OCO4)no2)nnn1-c1ccc(Br)cc1F` was tested. Which “activity change, negative = inhibition” value did it give?
A: -11.4%

Q: Which Potency does the source give for `S=c1[nH]nc(NCCc2ccccc2)s1` here?
A: 2.51 µM (active)

Q: How did the Potency turn out when `c1coc(CCNc2ncnc3ccc(-c4ccc5c(c4)OCO5)cc23)c1` was run?
A: 56.2 µM (active)

Q: With `CCCSc1ncc(Cl)c(C(=O)Nc2sc3c(c2C(=O)NCCOC)CCCC3)n1` as the compound, how does the “activity change, negative = inhibition” value read?
A: -20.1%

Q: Which Potency does the source give for `CCCN(CCC)c1nc2c(C)cccn2c(=O)c1/C=C1/SC(=S)N(Cc2ccco2)C1=O` here?
A: 35.5 µM (active)

Q: For `Clc1ccc(CN2CCCCCC2)cc1Cl`, which Potency is on record?
A: 3.98 µM (active)

Q: `CCOc1cccc(NC(=O)CSc2ncc(-c3ccc(Cl)cc3)[nH]2)c1` was tested. Which “activity change, negative = inhibition” value did it give?
A: -16.1%

Q: How did the “activity change, negative = inhibition” value turn out when `CCCNC(=O)C(CC)n1nc(CC)n2c(cc3oc(C)cc32)c1=O` (stereo not given) was run?
A: -4%

Q: For `CCOc1ccc(NC(=O)c2cc3c(=O)n(Cc4cccs4)ccc3nc2C)cc1`, which “activity change, negative = inhibition” value is on record?
A: -28%

Q: `Cc1ccc(C)c(NC(=O)C2CC(=O)N(C(C)C)C2)c1` (stereo not given) was tested. Which activity change, negative = inhibition did it give?
A: -10.2% [at 57.1 µM]

Q: For `CC(C)(C)C1CCc2c(sc(NC(=O)c3ccccc3F)c2C(=O)N2CCCCC2)C1` (stereo not given), which “activity change, negative = inhibition” value is on record?
A: 2.42%

Q: With `S=c1[nH]nc(-c2ccccc2)n1/N=C/c1c[nH]c2ccccc12` as the compound, how does the Potency read?
A: 89.1 µM (active)

Q: `COc1ccccc1-c1noc(CSc2nnc(-c3ccccc3)n2-c2ccc(C)c(C)c2)n1` was tested. Which “activity change, negative = inhibition” value did it give?
A: -33.7%

Q: Which “activity change, negative = inhibition” value does the source give for `O=S(=O)(c1ccc2c(c1)OCCO2)N1CCN(S(=O)(=O)c2cc(F)ccc2F)CC1` here?
A: -16.4%

Q: For `Cc1ccc(CNC(=O)c2cccnc2Cl)cc1`, which “activity change, negative = inhibition” value is on record?
A: -11.1%

Q: How did the “activity change, negative = inhibition” value turn out when `O=C(CN1CCCCCC1)NCCN1C(=O)S/C(=C\c2ccccc2Cl)C1=O` was run?
A: -27.5%

Q: For `O=C1C[C@@H](c2ccc3ccccc3c2)N1S(=O)(=O)c1ccccc1[N+](=O)[O-]`, which “activity change, negative = inhibition” value is on record?
A: -23.4%

Q: With `COc1cc(OC)c(NC(=O)c2nc(-c3ccncc3)no2)cc1Cl` as the compound, how does the “activity change, negative = inhibition” value read?
A: -1.64%

Q: `CCc1ccc(S(=O)(=O)c2nnn3c2nc(NCc2ccccc2OC)c2cc(Cl)ccc23)cc1` was tested. Which “activity change, negative = inhibition” value did it give?
A: 2.18%

Q: How did the “activity change, negative = inhibition” value turn out when `Cc1ccccc1C(=O)Nc1nnc(S(=O)(=O)N(C)c2ccc(Cl)cc2)s1` was run?
A: 2.96%

Q: `CCOc1ccccc1NC(=O)c1ccc2c(c1)CCN2S(=O)(=O)c1ccc(C)cc1` was tested. Which “activity change, negative = inhibition” value did it give?
A: -6.6%

Q: How did the “activity change, negative = inhibition” value turn out when `COc1ccc(CNC(=O)CSCc2nc(-c3ccccc3F)oc2C)cc1` was run?
A: -6.4%

Q: For `CCN(CC)c1ccc(NC(=O)Cn2nc3c(cc2=O)CCCC3)c(C)c1`, which “activity change, negative = inhibition” value is on record?
A: -23.9%

Q: Which “activity change, negative = inhibition” value does the source give for `O=C(Nc1cccc(-c2nnc(-c3ccccc3)o2)c1)C1CCCO1` (stereo not given) here?
A: -10.7%

Q: Which “activity change, negative = inhibition” value does the source give for `COc1ccc(NC(=O)N2CCC(Cc3ccccc3)CC2)cc1` here?
A: -2.41%

Q: How did the “activity change, negative = inhibition” value turn out when `CC(C)(C)OC(=O)N1CCC(c2c(C(=O)NCCc3ccsc3)cnn2-c2ccc(F)cc2F)CC1` was run?
A: -30.7%

Q: With `CCOC(=O)NNc1cc(C(F)(F)F)ccn1` as the compound, how does the “activity change, negative = inhibition” value read?
A: -14.5%

Q: With `O=C(NCc1cccnc1)C(=O)NCC(c1cccnc1)N1CCN(c2ccccc2)CC1` (stereo not given) as the compound, how does the “activity change, negative = inhibition” value read?
A: 10.9%

Q: With `COc1ccc(C(=O)CCc2ccccc2O)c(OC)c1` as the compound, how does the “activity change, negative = inhibition” value read?
A: -12.3%

Q: With `CC(=O)N1CCN(c2ccc(NCc3ccc(C(C)C)cc3)cc2)CC1` as the compound, how does the Potency read?
A: 44.7 µM (active)

Q: `CCC(=O)Nc1ccccc1-c1nc2ccccc2n(CC(=O)Nc2ccc(C)c(C)c2)c1=O` was tested. Which “activity change, negative = inhibition” value did it give?
A: -12.6%

Q: How did the “activity change, negative = inhibition” value turn out when `Cc1ccc2nc(/C(C#N)=C/c3ccccc3F)[nH]c2c1` was run?
A: -15.7%

Q: How did the “activity change, negative = inhibition” value turn out when `COC(=O)c1ccc(C(NC(=O)OCc2ccccc2)/C(C)=C/[C@@H](C)C(=O)NCc2ccc(OC)c(OC)c2)cc1` (stereo not given in full) was run?
A: -17.3%

Q: For `CC1CCCN(c2nc3c(S(=O)(=O)c4ccc(C(C)C)cc4)nnn3c3ccsc23)C1` (stereo not given), which “activity change, negative = inhibition” value is on record?
A: 6.96%

Q: With `CC(C)c1ccc(Cc2nnc(NCCCO)[nH]c2=O)cc1` as the compound, how does the “activity change, negative = inhibition” value read?
A: -11.2%

Q: How did the Potency turn out when `Clc1ccccc1CSc1nnc(-c2ccco2)c(-c2ccco2)n1` was run?
A: 22.4 µM (active)

Q: With `CNc1ccc(NC(C)=O)cc1[N+](=O)[O-]` as the compound, how does the “activity change, negative = inhibition” value read?
A: -19.1%
